AC50 and outcome data for 19 compounds are collected here from PubChem BioAssay (EPA / NIEHS).

Inconclusive results are not listed. Active and inactive are the calls of the source. The calls were made as follows: active = hit-call score of the fitted dose curve at least 0.9, where 1 is the maximum; inconclusive = response in the unintended direction; inactive = score below 0.9.

Test [1] has as its target human Vascular Endothelial Growth Factor Receptor 2 (VEGFR2), KDR (gene 3791) (UniProt P35968). The experiment in a line: NVS_ENZ_hVEGFR2: NovaScreen (NVS) Enzymatic Assay for human Vascular Endothelial Growth Factor Receptor 2 (VEGFR2) (AID 2283230). The gist of the method: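 Cell-free recombinant VEGFR2 kinase, fluorescent substrate with electrophoretic mobility-shift separation; read 1 h after dosing. Screened at 25 uM in duplicate, hits to concentration-response up to 50 uM; loss-of-signal versus DMSO.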

Test [2] addresses Adenosine receptor A1 (Bos taurus) (UniProt P28190). As to the kind of experiment: NVS_GPCR_bAdoR_NonSelective: NovaScreen (NVS) G Protein-Coupled Receptor Assay for bovine Adenosine Receptor (AdoR), Non-selective Binding (AID 2283244). In short, it runs like this: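 Bovine striatal membranes, radioligand displacement binding, 1 h after dosing, filter-based scintillation counting. Screened in duplicate at 25 uM, then concentration-response up to 50 uM; loss of specific binding relative to DMSO.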

The target of test [3] is human Sirtuin 2 (SIRT2), SIRT2 (gene 22933) (UniProt Q8IXJ6). As to the kind of experiment: NVS_ENZ_hSIRT2: NovaScreen (NVS) Enzymatic Assay for human Sirtuin 2 (SIRT2) (AID 2283217). In short, it runs like this:
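Cell-free recombinant human SIRT2, fluorescent substrate with product separated by electrophoretic mobility shift, 1 hr. Screened in duplicate at 25 uM; hits rerun singly in concentration-response up to 50 uM, relative to DMSO.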

The target of test [4] is human Serotonin, 5-Hydroxytryptamine Receptor 2A (5HT2A), HTR2A (gene 3356) (UniProt P28223). The experiment in a line: NVS_GPCR_h5HT2A: NovaScreen (NVS) G Protein-Coupled Receptor Assay for human Serotonin, 5-Hydroxytryptamine Receptor 2A (5HT2A) (AID 2283249). In short, it runs like this: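 Human cortex membranes, cell-free radioligand binding; filter-based scintillation read 1.5 h after dosing. Duplicate screen at 25 uM first; displacement of specific binding (loss of signal) versus DMSO.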

Test [5] is described as follows: NVS_GPCR_bNPY_NonSelective: NovaScreen (NVS) G Protein-Coupled Receptor Assay for bovine Neuropeptide Y (NPY) Receptor, Non-selective Binding (AID 2283245). In short, it runs like this:
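Bovine hippocampal membranes incubated 1 hour with radioligand and test chemical. Bound ligand measured by filter-based scintillation counting. Single-concentration screen at 25 uM in duplicate, then concentration-response up to 50 uM.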

Test [6] addresses human Sirtuin 3 (SIRT3), SIRT3 (gene 23410) (UniProt Q9NTG7). The experiment in a line: NVS_ENZ_hSIRT3: NovaScreen (NVS) Enzymatic Assay for human Sirtuin 3 (SIRT3) (AID 2283222). In short, it runs like this: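 Cell-free enzyme assay with recombinant protein and fluorescent substrate, product separated by electrophoretic mobility shift; read 1 hour after dosing. Screened in duplicate at 25 uM, then singleton concentration-response up to 50 uM; loss of signal versus DMSO.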

Test [7] deals with human Tropomyosin Receptor Kinase A (TRKA), NTRK1 (gene 4914) (UniProt P04629). The experiment in a line: NVS_ENZ_hTrkA: NovaScreen (NVS) Enzymatic Assay for human Tropomyosin Receptor Kinase A (TRKA) (AID 2283224). In short, it runs like this: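 Recombinant human TrkA activity read after 1 h by fluorescence with electrophoretic mobility shift separating substrate and product. Primary screen in duplicate at 25 uM; actives were rerun in concentration-response up to 50 uM. Loss of signal versus DMSO.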

Test [8] has as its target human Vascular Endothelial Growth Factor Receptor 1 (VEGFR1), FLT1 (gene 2321) (UniProt P17948). As to the kind of experiment: NVS_ENZ_hVEGFR1: NovaScreen (NVS) Enzymatic Assay for human Vascular Endothelial Growth Factor Receptor 1 (VEGFR1) (AID 2283226). In short, it runs like this: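 Cell-free assay of recombinant human VEGFR1 kinase with substrate, measured 1 h after dosing; fluorescence with electrophoretic mobility-shift separation of substrate and product, referenced to DMSO; primary screen at 25 uM in duplicate, actives then run in concentration series.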

Test [9] deals with human Vascular Endothelial Growth Factor Receptor 3 (VEGFR3), FLT4 (gene 2324) (UniProt P35916). As to the kind of experiment: NVS_ENZ_hVEGFR3: NovaScreen (NVS) Enzymatic Assay for human Vascular Endothelial Growth Factor Receptor 3 (VEGFR3) (AID 2283229). In short, it runs like this:
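Cell-free recombinant VEGFR3 kinase reaction with fluorescent substrate, read 1 h after dosing by electrophoretic mobility shift separation of substrate and product. Single-concentration duplicate screen at 25 uM, then concentration-response up to 50 uM; loss of activity versus DMSO.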

The test system of test [10] is bovine Histamine 1 Receptor (H1), gene 281231. The experiment in a line: NVS_GPCR_bH1: NovaScreen (NVS) G Protein-Coupled Receptor Assay for bovine Histamine 1 Receptor (H1) (AID 2283246). The gist of the method:
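Radioligand displacement on bovine cerebellar membranes, 1 h after dosing, filter-based scintillation read-out; loss of signal vs DMSO. Duplicate single-concentration screen at 25 uM, then concentration-response up to 50 uM for hits.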

Test [11] concerns the target rat Constitutive Nitric Oxide Synthase (CNOS), Nos1 (gene 24598) (UniProt P29476). The experiment in a line: NVS_ENZ_rCNOS: NovaScreen (NVS) Enzymatic Assay for rat Constitutive Nitric Oxide Synthase (CNOS) (AID 2283236). The gist of the method:
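Enzyme activity in rat brain membrane preparation, read 1 h after dosing by filter-based radiometric scintillation counting. Primary screen in duplicate at 25 uM; actives (e.g., ≥30% inhibition) then run in concentration-response up to 50 uM.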

Test [12] concerns the target sheep Cyclooxygenase-1 (Cox1), PTGS1 (gene 443551) (UniProt P05979). As to the kind of experiment: NVS_ENZ_oCOX1: NovaScreen (NVS) Enzymatic Assay for sheep Cyclooxygenase-1 (Cox1) (AID 2283239).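 Also: actives reduce cyclooxygenase activity so potencies are for inhibitors.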 In short, it runs like this: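 Cell-free colorimetric assay of enzyme activity in a native extract of ovine seminal vesicles. Absorbance was read 0.66 hour after compound addition. Loss of signal relative to the DMSO negative control was scored, with actives from the 25 uM duplicate primary screen retested in concentration series.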

In test [13] the target is rabbit Imidazoline 2 Central (I2C), CKB (gene 100009085) (UniProt P00567). As to the kind of experiment: NVS_ENZ_rabI2C: NovaScreen (NVS) Enzymatic Assay for rabbit Imidazoline 2 Central (I2C) (AID 2283228). The gist of the method:
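Rabbit brain membranes, cell-free; readout by filter-based scintillation counting 1.5 hours after dosing, loss of signal vs DMSO. Initial duplicate test at 25 uM, then concentration-response with 50 uM top concentration.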

For test [14], the target named is human Sirtuin 1 (SIRT1), SIRT1 (gene 23411) (UniProt Q96EB6). The experiment in a line: NVS_ENZ_hSIRT1: NovaScreen (NVS) Enzymatic Assay for human Sirtuin 1 (SIRT1) (AID 2283219). The gist of the method: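 Cell-free recombinant SIRT1 with a fluorescent substrate; substrate and product separated by electrophoretic mobility shift and read by fluorescence intensity, 1 h after dosing. Primary screen at 25 uM in duplicate; hits re-run in concentration-response up to 50 uM, relative to DMSO.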

The target of test [15] is bovine Dopamine Receptor (DR), Non-selective Binding, DRD1 (gene 281125) (UniProt Q95136). The experiment in a line: NVS_GPCR_bDR_NonSelective: NovaScreen (NVS) G Protein-Coupled Receptor Assay for bovine Dopamine Receptor (DR), Non-selective Binding (AID 2283241). The gist of the method: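 Bovine striatal membranes; radioligand displacement read by filtration and scintillation counting 1 h after dosing, loss of signal vs DMSO. Screened in duplicate at 25 uM, then concentration-response for hits.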

In test [16] the test system is guinea pig Leukotriene B4 Receptor (LTB4), gene 100379538. As to the kind of experiment: NVS_GPCR_gLTB4: NovaScreen (NVS) G Protein-Coupled Receptor Assay for guinea pig Leukotriene B4 Receptor (LTB4) (AID 2283247). In short, it runs like this: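 Radioligand displacement on guinea pig spleen membranes, filter-based scintillation counting 2 h after dosing. Primary duplicate single point at 25 uM; hits over threshold (e.g. 30% inhibition) run in concentration-response up to 50 uM, DMSO baseline.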

The target in test [17] is human SRC Proto-Oncogene, Non-receptor Tyrosine Kinase (SRC), SRC (gene 6714) (UniProt P12931). As to the kind of experiment: NVS_ENZ_hSRC: NovaScreen (NVS) Enzymatic Assay for human SRC Proto-Oncogene, Non-receptor Tyrosine Kinase (SRC) (AID 2283223). The gist of the method:
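Cell-free kinase activity assay with fluorescent substrate, product separated by electrophoretic mobility shift, read 1 h after dosing. Duplicate single point at 25 uM, then concentration-response up to 50 uM; loss of signal versus DMSO.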

human Vascular Endothelial Growth Factor Receptor 2 (VEGFR2), KDR (gene 3791), sequence (P35968 whole entry, looked up): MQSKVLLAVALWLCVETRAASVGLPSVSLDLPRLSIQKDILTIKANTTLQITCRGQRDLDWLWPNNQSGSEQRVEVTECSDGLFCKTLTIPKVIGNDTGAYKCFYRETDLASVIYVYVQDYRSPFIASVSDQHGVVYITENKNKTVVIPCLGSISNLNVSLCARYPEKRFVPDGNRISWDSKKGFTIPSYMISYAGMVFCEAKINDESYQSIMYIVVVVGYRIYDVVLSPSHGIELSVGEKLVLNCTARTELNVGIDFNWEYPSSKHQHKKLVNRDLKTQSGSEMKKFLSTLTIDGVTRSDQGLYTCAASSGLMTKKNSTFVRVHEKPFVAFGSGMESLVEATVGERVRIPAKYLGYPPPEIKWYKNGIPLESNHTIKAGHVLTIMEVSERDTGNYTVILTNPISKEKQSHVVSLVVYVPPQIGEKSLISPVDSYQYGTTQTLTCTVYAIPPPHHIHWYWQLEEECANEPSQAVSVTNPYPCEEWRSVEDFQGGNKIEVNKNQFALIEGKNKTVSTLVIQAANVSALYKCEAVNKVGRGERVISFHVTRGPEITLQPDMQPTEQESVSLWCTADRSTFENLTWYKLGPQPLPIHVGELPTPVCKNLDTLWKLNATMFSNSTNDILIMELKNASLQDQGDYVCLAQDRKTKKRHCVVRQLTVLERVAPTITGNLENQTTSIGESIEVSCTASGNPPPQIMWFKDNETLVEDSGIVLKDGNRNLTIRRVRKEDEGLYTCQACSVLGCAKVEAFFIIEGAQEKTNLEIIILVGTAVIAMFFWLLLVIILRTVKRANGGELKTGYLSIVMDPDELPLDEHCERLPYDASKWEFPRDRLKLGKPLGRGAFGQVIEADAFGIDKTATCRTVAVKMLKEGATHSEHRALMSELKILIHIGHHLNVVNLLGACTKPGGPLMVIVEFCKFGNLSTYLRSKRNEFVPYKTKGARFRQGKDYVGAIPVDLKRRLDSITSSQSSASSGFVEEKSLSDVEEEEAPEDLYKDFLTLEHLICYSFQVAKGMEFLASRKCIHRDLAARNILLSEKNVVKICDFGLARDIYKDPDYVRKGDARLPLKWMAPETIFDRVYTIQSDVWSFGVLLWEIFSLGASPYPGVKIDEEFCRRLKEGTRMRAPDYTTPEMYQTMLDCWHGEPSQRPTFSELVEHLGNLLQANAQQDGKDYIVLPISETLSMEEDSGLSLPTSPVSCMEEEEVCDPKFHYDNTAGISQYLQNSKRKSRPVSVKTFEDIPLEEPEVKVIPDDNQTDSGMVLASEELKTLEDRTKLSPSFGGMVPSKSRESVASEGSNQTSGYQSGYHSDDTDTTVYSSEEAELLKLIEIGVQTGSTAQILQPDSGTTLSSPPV
Adenosine receptor A1 (Bos taurus), sequence (P28190 whole entry, looked up): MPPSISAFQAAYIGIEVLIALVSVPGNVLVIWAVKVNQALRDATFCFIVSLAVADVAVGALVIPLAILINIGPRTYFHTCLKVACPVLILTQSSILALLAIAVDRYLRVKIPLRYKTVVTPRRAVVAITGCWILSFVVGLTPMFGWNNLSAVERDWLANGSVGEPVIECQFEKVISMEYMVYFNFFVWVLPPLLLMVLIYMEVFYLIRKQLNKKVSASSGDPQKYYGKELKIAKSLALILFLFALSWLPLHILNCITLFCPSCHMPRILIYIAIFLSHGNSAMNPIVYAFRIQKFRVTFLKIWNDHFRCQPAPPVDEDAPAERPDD
human Sirtuin 2 (SIRT2), SIRT2 (gene 22933), sequence (Q8IXJ6 whole entry, looked up): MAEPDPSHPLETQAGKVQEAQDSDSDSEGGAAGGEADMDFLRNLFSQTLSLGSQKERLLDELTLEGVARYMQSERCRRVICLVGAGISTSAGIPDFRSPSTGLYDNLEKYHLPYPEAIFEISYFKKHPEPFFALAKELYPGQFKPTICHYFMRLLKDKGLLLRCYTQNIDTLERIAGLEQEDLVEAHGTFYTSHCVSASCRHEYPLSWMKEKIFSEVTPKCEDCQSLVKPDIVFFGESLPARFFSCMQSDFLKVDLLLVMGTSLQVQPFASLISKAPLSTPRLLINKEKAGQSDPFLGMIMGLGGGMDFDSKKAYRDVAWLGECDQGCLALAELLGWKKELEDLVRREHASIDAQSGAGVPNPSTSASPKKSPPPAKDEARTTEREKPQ
human Vascular Endothelial Growth Factor Receptor 3 (VEGFR3), FLT4 (gene 2324), sequence (P35916 whole entry, looked up): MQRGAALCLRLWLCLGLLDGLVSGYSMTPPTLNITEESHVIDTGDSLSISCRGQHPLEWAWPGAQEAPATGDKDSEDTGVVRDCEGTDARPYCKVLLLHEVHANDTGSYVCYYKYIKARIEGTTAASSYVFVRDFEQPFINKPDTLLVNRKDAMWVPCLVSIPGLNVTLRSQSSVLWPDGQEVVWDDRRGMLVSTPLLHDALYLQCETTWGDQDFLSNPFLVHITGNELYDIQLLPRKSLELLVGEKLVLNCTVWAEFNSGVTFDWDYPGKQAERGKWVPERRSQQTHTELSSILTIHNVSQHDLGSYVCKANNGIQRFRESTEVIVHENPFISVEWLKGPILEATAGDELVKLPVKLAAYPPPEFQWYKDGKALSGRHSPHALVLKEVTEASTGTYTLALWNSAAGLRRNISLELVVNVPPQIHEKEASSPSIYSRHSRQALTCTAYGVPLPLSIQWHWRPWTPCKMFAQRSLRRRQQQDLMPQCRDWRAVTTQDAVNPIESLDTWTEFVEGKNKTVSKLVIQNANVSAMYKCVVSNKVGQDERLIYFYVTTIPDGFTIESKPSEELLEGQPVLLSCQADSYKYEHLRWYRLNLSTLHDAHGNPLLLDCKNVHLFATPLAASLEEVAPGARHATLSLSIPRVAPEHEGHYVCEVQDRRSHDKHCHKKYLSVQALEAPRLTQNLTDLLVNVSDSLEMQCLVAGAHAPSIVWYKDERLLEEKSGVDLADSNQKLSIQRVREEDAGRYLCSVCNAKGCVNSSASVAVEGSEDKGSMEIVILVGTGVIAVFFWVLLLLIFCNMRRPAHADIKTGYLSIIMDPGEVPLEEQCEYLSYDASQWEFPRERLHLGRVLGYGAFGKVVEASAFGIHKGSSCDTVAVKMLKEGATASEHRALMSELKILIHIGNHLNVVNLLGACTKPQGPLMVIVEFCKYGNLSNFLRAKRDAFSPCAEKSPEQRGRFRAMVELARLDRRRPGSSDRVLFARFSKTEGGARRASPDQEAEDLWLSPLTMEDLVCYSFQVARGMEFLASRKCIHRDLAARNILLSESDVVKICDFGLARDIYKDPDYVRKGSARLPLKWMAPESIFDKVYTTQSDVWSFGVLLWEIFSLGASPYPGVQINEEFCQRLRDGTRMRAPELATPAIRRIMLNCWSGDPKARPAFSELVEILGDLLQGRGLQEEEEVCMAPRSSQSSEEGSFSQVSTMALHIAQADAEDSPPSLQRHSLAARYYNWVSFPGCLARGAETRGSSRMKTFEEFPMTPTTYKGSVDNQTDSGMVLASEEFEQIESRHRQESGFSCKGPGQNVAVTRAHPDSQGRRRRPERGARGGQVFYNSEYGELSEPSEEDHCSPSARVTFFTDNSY
rabbit Imidazoline 2 Central (I2C), CKB (gene 100009085), sequence (P00567 whole entry, looked up): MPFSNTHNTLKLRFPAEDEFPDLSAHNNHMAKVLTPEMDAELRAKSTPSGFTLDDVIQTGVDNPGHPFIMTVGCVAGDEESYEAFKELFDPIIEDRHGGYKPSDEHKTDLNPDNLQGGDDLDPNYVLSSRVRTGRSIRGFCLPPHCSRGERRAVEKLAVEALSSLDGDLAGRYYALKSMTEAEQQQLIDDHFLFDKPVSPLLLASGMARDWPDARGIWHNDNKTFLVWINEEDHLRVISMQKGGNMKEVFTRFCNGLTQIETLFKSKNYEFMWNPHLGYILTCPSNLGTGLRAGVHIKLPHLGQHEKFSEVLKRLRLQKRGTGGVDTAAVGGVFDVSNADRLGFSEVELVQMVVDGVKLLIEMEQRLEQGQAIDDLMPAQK
human Tropomyosin Receptor Kinase A (TRKA), NTRK1 (gene 4914), sequence (P04629 whole entry, looked up): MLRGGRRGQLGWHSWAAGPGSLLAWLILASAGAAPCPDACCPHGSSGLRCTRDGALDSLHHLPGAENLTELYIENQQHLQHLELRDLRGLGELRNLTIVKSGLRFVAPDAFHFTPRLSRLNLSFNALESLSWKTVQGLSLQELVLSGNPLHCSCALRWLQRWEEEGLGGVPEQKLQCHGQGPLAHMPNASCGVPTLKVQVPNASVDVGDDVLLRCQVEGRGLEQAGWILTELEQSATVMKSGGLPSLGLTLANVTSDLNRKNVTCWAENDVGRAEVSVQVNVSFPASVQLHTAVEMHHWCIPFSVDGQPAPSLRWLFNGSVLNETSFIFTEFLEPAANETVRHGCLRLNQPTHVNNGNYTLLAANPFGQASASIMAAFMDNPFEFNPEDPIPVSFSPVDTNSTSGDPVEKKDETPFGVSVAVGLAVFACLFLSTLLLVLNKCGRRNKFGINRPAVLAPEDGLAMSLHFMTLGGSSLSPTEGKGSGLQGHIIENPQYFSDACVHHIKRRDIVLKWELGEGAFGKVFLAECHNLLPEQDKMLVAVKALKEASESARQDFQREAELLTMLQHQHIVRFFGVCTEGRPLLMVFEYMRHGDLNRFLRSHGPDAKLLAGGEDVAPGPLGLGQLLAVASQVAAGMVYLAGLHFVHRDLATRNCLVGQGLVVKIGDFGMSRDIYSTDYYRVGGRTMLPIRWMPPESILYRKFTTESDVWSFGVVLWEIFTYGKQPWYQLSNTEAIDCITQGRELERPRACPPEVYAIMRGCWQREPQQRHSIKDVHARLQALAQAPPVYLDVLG
human Sirtuin 3 (SIRT3), SIRT3 (gene 23410), sequence (Q9NTG7 whole entry, looked up): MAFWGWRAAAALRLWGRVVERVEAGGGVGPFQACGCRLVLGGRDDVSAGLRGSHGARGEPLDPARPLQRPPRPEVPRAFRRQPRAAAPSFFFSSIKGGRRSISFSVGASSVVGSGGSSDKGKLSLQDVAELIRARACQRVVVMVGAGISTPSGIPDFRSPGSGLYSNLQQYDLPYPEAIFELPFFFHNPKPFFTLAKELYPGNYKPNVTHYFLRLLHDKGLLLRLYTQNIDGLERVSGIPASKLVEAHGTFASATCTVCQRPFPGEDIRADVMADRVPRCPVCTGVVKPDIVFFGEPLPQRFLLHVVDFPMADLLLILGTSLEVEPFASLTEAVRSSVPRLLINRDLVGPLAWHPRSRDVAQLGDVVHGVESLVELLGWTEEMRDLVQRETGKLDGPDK

Take `N[C@@H](Cc1cc(I)c(Oc2ccc(O)c(I)c2)c(I)c1)C(=O)O`: the concentration at half-maximal activity (AC50) (commonly the concentration at which the activity in the assay is half-maximal) in test [1] was 6.72 µM (active); in test [2], 3.2 µM (active).
Take `Cc1nn(C)c(Oc2ccccc2)c1C=NOCc1ccc(C(=O)OC(C)(C)C)cc1`: the AC50 in [3] is 6.6 µM (active).
For the compound `O=C(O)c1ccccc1`, the result in test [3] was inactive.
Turning to `C[C@]12CC[C@@H]3c4ccc(O)cc4C[C@@H](CCCCCCCCCS(=O)CCCC(F)(F)C(F)(F)F)[C@H]3[C@@H]1CC[C@@H]2O` (stereo not given in full), the result in test [4] was inactive.
Consider `CC(C)(C)[C@@H](O)[C@@H](Cc1ccc(Cl)cc1)n1cncn1`, for which the AC50 in test [5] is 46.6 µM (active).
Regarding `Oc1ccc(C(c2ccc(O)cc2)C(Cl)(Cl)Cl)cc1`, the AC50 is 17 µM (active) in test [3], 19.4 µM (active) in [6] and 15 µM (active) in test [7].
As for `COCCO`, the call in test [8] and in [9] was inactive.
For `CCOC(=O)c1ccc(O)cc1`, the result in test [9] was inactive.
Take `CC(=O)S[C@@H]1CC2=CC(=O)CC[C@]2(C)[C@H]2CC[C@@]3(C)[C@@H](CC[C@@]34CCC(=O)O4)[C@H]12`: in test [10], the compound was called inactive.
For the compound `CCOC(=O)[C@H](C)Oc1ccc(Oc2nc3ccc(Cl)cc3o2)cc1`, the concentration at half-maximal activity (AC50) in [11] was 9.56 µM (active).
In the case of `CC(=O)[C@H]1CC[C@H]2[C@@H]3CCC4=CC(=O)CC[C@]4(C)[C@H]3CC[C@]12C`, the half-maximal activity concentration (AC50) in [12] is 17.7 µM (active).
For `C=CCOC(Cn1ccnc1)c1ccc(Cl)cc1Cl` (stereo not given), the AC50 is 15.1 µM (active) in test [3] and 25 µM (active) in [13].
Regarding `S=C([S-])NCCNC(=S)[S-].[Mn+2]`, the concentration at half-maximal activity (AC50) in test [3] was 14.1 µM (active); in test [14] it was 15.4 µM (active); in test [6], 7.6 µM (active); in [1] it was 13.8 µM (active). In addition, the outcome in [13] was inactive.
Turning to `COC(=O)c1cccc(C)c1S(=O)(=O)NC(=O)Nc1nc(OCC(F)(F)F)nc(N(C)C)n1`, in test [2], the concentration at half-maximal activity (AC50) was 5.12 µM (active).
As to `CCCN(CCC)c1c([N+](=O)[O-])cc(C(F)(F)F)c(N)c1[N+](=O)[O-]`, the outcome in [12], in test [15] and in test [2] was inactive.
With `CCOC(=O)NCCOc1ccc(Oc2ccccc2)cc1`, in [16], the outcome was inactive.
For `O=C(O)C1(C(=O)Nc2ccc(Cl)cc2Cl)CC1`, the concentration at half-maximal activity (AC50) in test [9] is 14.9 µM (active). For the same compound, the outcome in [1] was inactive.
`CCCCC(CC)COC(=O)c1ccccc1C(=O)O` (stereo not given): the compound was classed as inactive in [11].
On to `O=C(c1ccc(O)cc1O)c1ccc(O)cc1O`, for which the AC50 is 15 µM (active) in test [17]; 25 µM (active) in [7]; 25 µM (active) in test [8]; 14.6 µM (active) in [1]; 3.39 µM (active) in [2].
